The values below come from PubChem BioAssay.

Records with an inconclusive call do not appear. Calls of active or inactive are those of the source. The limit is not given here; nearly all actives have AC50 up to about 26 µM.

The assay can be described thus: growth inhibition of DIPG glioma cells, dose response, cell-based, SU-DIPG-XVII, MIPE5.0, CellTiter-Glo, qHTS (AID 1347060).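 As to AC50: cells exposed to compound for 48 hours before viability readout.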 As to conditions: SU-DIPG-XVII viability, CellTiter-Glo ATP luminescence.
The term AC50 denotes the concentration giving half of the maximal activity seen. As to `Cc1cccc(Nc2nc(N[C@@H]3CCCC[C@@H]3N)ncc2C(N)=O)c1`, the AC50 is 18.6 µM (active).

As for `Cn1cc(-c2nc(N[C@@H]3CCCC[C@@H]3N)c(F)c3c2C(=O)NC3)cn1`, the outcome was inactive.

`Cn1c(=O)c(-c2c(Cl)cccc2Cl)cc2cnc(Nc3cccc(C(=O)O)c3)nc21`: the AC50 was 1.48 µM (active).

With `CN1C(=O)c2sccc2N(C)c2nc(Nc3ccc(S(N)(=O)=O)cc3)ncc21`, the AC50 was 14.8 µM (active).

For `CCN(CC)C(=O)Cc1csc(NS(=O)(=O)c2cccc(Cl)c2C)n1`, the outcome was inactive.

Take `CCN(c1cc(C#CCN2CCOCC2)cc(C(=O)NCc2c(C)cc(C)[nH]c2=O)c1C)C1CCC(N(C)CCOC)CC1` (configuration not stated): the compound was classed as inactive.

Regarding `CNCCN(C)Cc1cn[nH]c1-c1ccc(OC2CC(OCCC3CCOCC3)C2)cc1` (configuration not stated), the compound was classed as inactive.

Turning to `Cc1ccc(C2=Nc3ccc(Cl)cc3OC2)cc1`, the outcome was inactive.

On to `Cc1cccc(-c2[nH]ncc2-c2ccc(F)c(-c3cnn(CCO)c3)c2)n1`, for which the call was inactive.

Regarding `Cc1cc2c(F)c(Oc3ncnn4cc(OCC(C)OC(=O)C(C)N)c(C)c34)ccc2[nH]1` (configuration not stated), the AC50 is 16.6 µM (active).

Take `CS(=O)(=O)Nc1cc2occ(NC=O)c(=O)c2cc1Oc1ccccc1`: the compound was called inactive.

For `CC1=C2[N-][C@H]([C@H](CC(N)=O)[C@@]2(C)CCC(=O)NC[C@@H](C)OP(=O)([O-])O[C@H]2[C@@H](O)[C@@H](n3cnc4cc(C)c(C)cc43)O[C@@H]2CO)[C@]2(C)N=C(C(C)=C3N=C(C=C4N=C1[C@@H](CCC(N)=O)C4(C)C)[C@@H](CCC(N)=O)[C@]3(C)CC(N)=O)[C@@H](CCC(N)=O)[C@]2(C)CC(N)=O.O.[Co+2]`, the compound was classed as inactive.
